PubChem BioAssay (Tox21)
Inconclusive results are not listed. The source made the active and inactive calls. Unless noted, calls come from the whole dose curve; as a rule, active = well fitted curve in the direction sought with a large enough effect in the repeat runs; inconclusive = weak or mixed curves; inactive = no such curve, though single readings can be large; an effect the other way counts as inactive or inconclusive.

Key:
[1] = qHTS assay to identify small molecule agonists of the vitamin D receptor (VDR) signaling pathway - cell viability counter screen (AID 743224); note: series mostly up to about 63 µM; nearly all actives have a fitted effect of over 50% in size
In short: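 VDR-bla cells were preincubated 4 h at 37C/5% CO2, then exposed to compounds for 16 h. After the 2 h room-temperature bla FRET read, CellTiter-Glo was added to the same wells and luminescence read after 30 min.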

[2] = qHTS assay to identify small molecule antagonists of the vitamin D receptor (VDR) signaling pathway - cell viability counter screen (AID 743225); note: nearly all actives have a fitted effect of over 50% in size; note: potency is the fitted concentration of half-maximal effect
In short: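 Parallel cytotoxicity test: VDR-UAS-bla HEK 293T, 3 nM (final) 1-alpha,25-dihydroxyvitamin D3 with test compound, 16 h, 37C. Endpoint is CellTiter-Glo luminescence in the same wells.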

[3] = qHTS assay to identify small molecule agonists of the NFkB signaling pathway (AID 1159509; active = well fitted curve in the direction sought with a large enough effect in the signal ratio in the repeat runs, not every such curve was filed as active; the % refers to the signal ratio; note: series mostly up to about 61 µM)
In short: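 After overnight attachment, reporter cells received test compounds, DMSO or positive controls and were incubated 5 hr at 37 C. FRET substrate was then added for 1.5 hr at room temperature before dual-emission fluorescence reading.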

[4] = qHTS assay to identify small molecule agonists of the NFkB signaling pathway - cell viability counter screen (AID 1159515; calls by dose curve; note: series mostly up to about 61 µM; nearly all actives have a fitted effect of over 55% in size)
In short: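 NFkB-bla ME-180 cells, 2,000/well, were plated overnight at 37 C, 5% CO2, then exposed to compounds in DMSO for 5 hr. After the bla FRET read, CellTiter-Glo was added to the same wells; luminescence was read after 30 min at room temperature.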

[5] = qHTS assay to identify small molecule agonists of the endoplasmic reticulum stress response signaling pathway (AID 1159516; active = well fitted activation curve with a large enough effect in the signal ratio in the repeat runs, not every such curve was filed as active; the % refers to the signal ratio)
In short: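 CellSensor ESRE-bla HeLa cells, carrying a beta-lactamase reporter driven by the ER stress response element, were plated overnight and exposed to compounds for 5 hr at 37 C. Reporter activity was read as FRET substrate fluorescence after 2 hr at room temperature.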

[6] = qHTS assay to identify small molecule agonists of the endoplasmic reticulum stress response signaling pathway - cell viability counter screen (AID 1159517; calls by dose curve; note: series mostly up to about 61 µM; nearly all actives have a fitted effect of over 50% in size)
In short: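 Cells, HeLa ESRE-bla; density, 1,500/well; dosing, 5 hr at 37 C, 5% CO2; readout, CellTiter-Glo luminescence after 30 min RT.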

[7] = qHTS assay to identify small molecule antagonists of the retinoid-related orphan receptor gamma (ROR-gamma) signaling pathway - cell viability counter screen (AID 1159520); note: nearly all actives have a fitted effect of over 50% in size
In short: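 Cytotoxicity was read from cellular ATP (CellTiter-Glo luminescence) after 16 hr at 37 C with 1 uM doxycycline induction. The inducer was added 2 hr after compound transfer to Tet-on ROR gamma CHO cells.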

[8] = qHTS assay to identify small molecule agonists of the AP-1 signaling pathway - cell viability counter screen (AID 1159525; calls by dose curve; note: nearly all actives have a fitted effect of over 55% in size)
In short: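 Luminescent ATP readout (Cell Titer Glo, 30 min RT), normalised to DMSO and tetra n-octyl ammonium bromide controls. Cells were ME-180 AP-1-bla in 0.5% dialyzed FBS Opti-MEM, with a 5 h, 37 °C compound exposure.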

[9] = qHTS assay to identify small molecule agonists of the AP-1 signaling pathway (AID 1159526; calls by dose curve)
[10] = target: Retinoic acid receptor RXR-alpha (Homo sapiens) (UniProt P19793); experiment: qHTS assay to identify small molecule agonists of the RXR signaling pathway (AID 1159527; calls by dose curve; note: nearly all actives have a fitted effect of over 35% in size)
In short: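 16 hr incubation of compound-treated RXR-alpha-UAS-bla HEK 293T cells (2% charcoal-stripped FBS, 37 C) preceded a 2 hr room-temperature LiveBLAzer FRET substrate step and blue/green fluorescence measurement.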

[11] = qHTS assay to identify small molecule agonists of the RXR signaling pathway - cell viability counter screen (AID 1159529); note: nearly all actives have a fitted effect of over 50% in size; note: potency is the fitted concentration of half-maximal effect
In short: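 In this parallel viability measure, GeneBLAzer RXR-alpha HEK 293T cells (2% charcoal-stripped FBS) were given a 5 hr preincubation, treated with compounds 16 hr at 37 C, and read by CellTiter-Glo luminescence.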

[12] = qHTS assay to identify small molecule antagonists of the retinoid acid receptor (RAR) signaling pathway - cell viability counter screen (AID 1159551); note: nearly all actives have a fitted effect of over 35% in size
In short: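 C3RL4 cells were seeded overnight at 37 C, then treated with compounds plus 1 uM (final) retinol for 6 h at 37 C. Viability was read as ATP by CellTiter-Glo luminescence after 30 min at room temperature.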

[13] = qHTS assay to identify small molecule agonists of the retinoic acid receptor (RAR) signaling pathway (AID 1159553)
In short: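 C3RL4 cells carrying a RARE luciferase reporter were plated overnight at 37 C, then exposed to compounds in DMSO for 6 hr at 37 C and 5% CO2. Luminescence was read 30 min after luciferase reagent addition at room temperature.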

[14] = qHTS assay to identify small molecule antagonists of the estrogen related receptor (ERR) signaling pathway - cell viability counter screen (AID 1224818);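 note: series mostly up to about 46 µM; viability measured after 17.5 h of compound exposure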
In short: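 ERR reporter cells plated 6 h at 37 C/5% CO2, then compounds in DMSO pin-transferred and incubated 17.5 h at 37 C. Viability read as CellTiter-Fluor fluorescence after 30 min at 37 C.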

[15] = qHTS assay to identify small molecule antagonists of the estrogen related receptor signaling pathway with the pleiotropic PPARgamma coactivator (PGC) cell viability counter screen (AID 1224822; note: series mostly up to about 46 µM)
In short: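 PGC/ERR cells were seeded at 2,000 cells/well, rested 6 h at 37 C/5% CO2, then given compounds in DMSO by pin tool and incubated 17.5 h at 37 C. Viability came from CellTiter-Fluor fluorescence after 30 min.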

Measured: Potency

Retinoic acid receptor RXR-alpha (Homo sapiens), sequence (P19793 whole entry, looked up): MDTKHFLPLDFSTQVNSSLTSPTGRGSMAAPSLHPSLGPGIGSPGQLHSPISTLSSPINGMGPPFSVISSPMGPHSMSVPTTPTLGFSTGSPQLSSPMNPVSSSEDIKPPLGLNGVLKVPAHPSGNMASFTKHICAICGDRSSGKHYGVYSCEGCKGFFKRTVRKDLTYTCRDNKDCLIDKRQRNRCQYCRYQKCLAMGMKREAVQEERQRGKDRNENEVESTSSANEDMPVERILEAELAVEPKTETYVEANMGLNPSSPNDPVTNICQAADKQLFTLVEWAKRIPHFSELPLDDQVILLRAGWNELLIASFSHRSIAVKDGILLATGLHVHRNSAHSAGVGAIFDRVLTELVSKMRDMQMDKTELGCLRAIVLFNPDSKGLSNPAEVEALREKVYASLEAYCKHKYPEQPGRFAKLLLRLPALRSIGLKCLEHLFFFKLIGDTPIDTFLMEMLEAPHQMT

O=C(O)C(Cc1cc(I)c(O)c(I)c1)c1ccccc1 (centres undefined)
inactive: [1] | [2] | [3] | [4] | [5] | [6] | [7] | [8] | [9] | [10] | [11] | [12] | [13]

Nc1ccc(S(=O)(=O)O)c(N)c1
inactive: [1] | [3] | [4] | [5] | [6] | [7] | [8] | [9] | [10] | [11] | [12]

CN1CCN(CCCN2c3ccccc3Sc3ccc(S(=O)(=O)N(C)C)cc32)CC1
active: [2] 23.9 µM | [11] 23.9 µM
inactive: [3] | [4] | [5] | [6] | [7] | [8] | [9] | [10] | [12]

CC(=O)OCC(=O)[C@@]12OC(C)(C)O[C@@H]1C[C@H]1[C@@H]3C[C@H](F)C4=CC(=O)C=C[C@]4(C)[C@@]3(F)[C@@H](O)C[C@@]12C
inactive: [1] | [2] | [3] | [4] | [5] | [6] | [7] | [8] | [9] | [10] | [11] | [12]

O=S(=O)(c1ccccc1)c1ccc(Cl)cc1
inactive: [1] | [3] | [4] | [5] | [6] | [7] | [8] | [9] | [10] | [11] | [12]

CCOCCn1c(C2CCN(CCc3ccc(C(C)(C)C(=O)O)cc3)CC2)nc2ccccc21
inactive: [1] | [2] | [3] | [4] | [5] | [6] | [7] | [8] | [9] | [10] | [11] | [12]

CC(CCO)CCc1ccccc1 (centres undefined)
inactive: [1] | [2] | [3] | [4] | [5] | [6] | [7] | [8] | [9] | [10] | [11] | [12]

CCC(C)(O)CCC=C(C)C (centres undefined)
inactive: [1] | [2] | [3] | [4] | [5] | [6] | [7] | [8] | [9] | [10] | [11] | [12]

CCn1cc(C(=O)O)c(=O)c2cc(F)c(N3CCNCC3)nc21
inactive: [1] | [2] | [3] | [4] | [5] | [6] | [7] | [8] | [9] | [10] | [11] | [12]

CC(=O)Nc1ccccc1C
inactive: [3] | [4] | [5] | [6] | [7] | [8] | [9] | [10] | [11] | [12]

CC#N
inactive: [1] | [2] | [3] | [4] | [5] | [6] | [7] | [8] | [9] | [10] | [11] | [12] | [13]

Nc1nc(Cl)nc2c1ncn2[C@@H]1O[C@H](CO)[C@@H](O)[C@@H]1F
inactive: [1] | [2] | [3] | [4] | [5] | [6] | [7] | [8] | [9] | [10] | [11] | [12] | [13]

O=C(C(=O)c1ccccc1)c1ccccc1
inactive: [1] | [2] | [3] | [4] | [5] | [6] | [7] | [8] | [9] | [10] | [11] | [12]

O=C1OCCN1/N=C/c1ccc([N+](=O)[O-])o1
inactive: [1] | [2] | [3] | [4] | [5] | [6] | [7] | [8] | [9] | [10] | [11] | [12] | [13]

CCCCCCCC/C=C\CCCCCCCC(=O)OC(CO)CO
inactive: [1] | [3] | [4] | [5] | [6] | [7] | [8] | [9] | [10] | [11] | [12] | [13]

OC(CCCN1CCCCC1)(c1ccccc1)c1ccccc1
inactive: [1] | [2] | [3] | [4] | [5] | [6] | [7] | [8] | [9] | [10] | [11] | [12]

CC(C)OCC1CO1 (centres undefined)
inactive: [1] | [2] | [3] | [4] | [5] | [6] | [7] | [8] | [9] | [10] | [11] | [12]

Cc1ccccc1N1C(=O)c2cc(S(N)(=O)=O)c(Cl)cc2NC1C (centres undefined)
inactive: [1] | [2] | [3] | [4] | [5] | [6] | [7] | [8] | [9] | [10] | [11] | [12] | [14] | [15]

CCn1nc(C)c2c1C(=O)NCC(c1ccc(O)cc1)=N2
inactive: [1] | [2] | [3] | [4] | [5] | [6] | [7] | [8] | [9] | [10] | [11] | [12]

CCC(Cc1ccccc1)(C(=O)c1ccc(N2CCOCC2)cc1)N(C)C (centres undefined)
inactive: [3] | [4] | [5] | [6] | [7] | [8] | [9] | [11] | [12] | [13]
